Experimental findings from PubChem BioAssay (NCATS) are described below.

Several values for one entry are separate records, joined by “and”; a condition that tells them apart may be missing. Equal entries are not always repeated. Records with an inconclusive call do not appear. Activity calls are given as the source filed them. Calls follow the shape of the dose curve; as a rule, active = well fitted curve in the direction sought with a large enough effect in the signal ratio, with a control signal flat; inconclusive = small, poorly fitted or top-dose-only effect, or a change in a side signal; inactive = no such curve, though single readings can be large or run the other way; the % refers to the signal ratio. Peptide text beside a SMILES is read from it.

Sequence of Glucocorticoid receptor (Homo sapiens) (P04150 whole entry, looked up): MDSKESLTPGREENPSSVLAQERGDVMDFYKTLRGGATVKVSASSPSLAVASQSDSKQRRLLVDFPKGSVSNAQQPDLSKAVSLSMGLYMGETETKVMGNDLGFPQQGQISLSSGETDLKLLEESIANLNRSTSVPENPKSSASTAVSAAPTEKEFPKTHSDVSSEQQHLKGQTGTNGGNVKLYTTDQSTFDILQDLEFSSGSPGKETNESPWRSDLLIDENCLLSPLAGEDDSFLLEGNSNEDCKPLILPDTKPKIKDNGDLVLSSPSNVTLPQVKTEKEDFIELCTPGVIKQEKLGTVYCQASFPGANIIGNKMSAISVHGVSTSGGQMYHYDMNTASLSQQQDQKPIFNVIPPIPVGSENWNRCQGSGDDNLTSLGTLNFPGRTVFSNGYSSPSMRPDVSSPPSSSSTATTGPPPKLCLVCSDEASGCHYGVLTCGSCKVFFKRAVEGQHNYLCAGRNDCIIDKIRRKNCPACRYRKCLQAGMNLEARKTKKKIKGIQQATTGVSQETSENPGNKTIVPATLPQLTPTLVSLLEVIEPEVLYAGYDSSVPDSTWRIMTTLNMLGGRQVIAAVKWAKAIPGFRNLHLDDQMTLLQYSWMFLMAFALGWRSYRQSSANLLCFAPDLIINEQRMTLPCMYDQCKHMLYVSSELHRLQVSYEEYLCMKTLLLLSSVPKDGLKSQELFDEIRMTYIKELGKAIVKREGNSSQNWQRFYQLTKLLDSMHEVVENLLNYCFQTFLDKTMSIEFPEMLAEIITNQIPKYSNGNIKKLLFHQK

The target in the assay is Glucocorticoid receptor (Homo sapiens) (UniProt P04150). Nature of the assay: qHTS assay for small molecule agonists of glucocorticoid receptor signaling (AID 588532). The note with it: HeLa MMTV-bla, beta-lactamase ratio, agonist, 18 h; stronger effect = higher value; percent of dexamethasone control, DMSO zero. The source says:
NIH Chemical Genomics Center [NCGC] U.S. Environmental Protection Agency [EPA] National Institutes of Environmental Health Sciences [NIEHS] National Toxicology Program [NTP] NCGC Assay Overview The Glucocorticoid receptor (GR), a nuclear receptor subfamily member and its natural ligands includes […] etc. The GR is a validated drug target for inflammation. GR ligands such as dexamethasone are clinically available as anti-inflammatory drugs. Glucocorticoids implicate role in carbohydrate, protein and lipid metabolisms and programmed cell death. They are also a component of many chemotherapy regimens for the treatment of leukemias, lymphomas, and myelomas because of their role in the induction of apoptosis.
NCGC Assay Protocol Summary Using a beta-lactamase reporter-gene under control of glucocorticoid response element (GRE), a cell-based assay [CellSensor MMTV-bla HeLa cell line assay developed by Invitrogen] was used to measure GR ligands signaling. CellSensor MMTV-bla HeLa cells were used with assay medium containing 1% charcoal/dextran treated FBS, 0.1 mM NEAA, 1 mM sodium pyruvate and 25mM HEPES. The assay was performed in clear bottom black Greiner 1536-well plates. Dexamethasone and Mifepristine were used in the screen as agonist and antagonist positive controls respectively. Library compounds were measured for their ability to stimulate the reporter gene activity. Compounds were screened in a titration series in 1536-well format. The fluorescence intensity (405 nm excitation, 460/530 nm emission) was measured using an EnVision plate reader. Data was normalized relative to Dexamethasone control (0.1 uM, 100%), and DMSO only wells (basal, 0%). Concentration-response titration points for each compound were fitted to the Hill equation yielding concentrations of half-maximal stimulation (EC50) and maximal response (efficacy) values. qHTS protocol for GR beta-lactamase assay in agonist mode [Step] [Parameter] [Value] [Description] 1. Reagent; 6 uL; 1500 cells/well 2. Incubation; 37 C for 3-5 hrs 3. Compounds; 23 nL; 0.59 nM to 92 uM 4. Controls (Dexamethasone); 23 nL, - One column with dose response, start 4.6uM, 1:3 dilutions in duplicates - Final concentrations of 0.1 uM and 2 nM in two columns 5. Incubation; 37 C for 18 hrs 6. Detection reagent; 1 uL of CCF4-dye 7. Incubation; RT for 2 hrs 8. Detection; Fluorescence; Envision plate reader
(Quantitative high-throughput screening tests each substance at several concentrations.)
Regarding `N[C@@H](Cc1cc(I)c(Oc2cc(I)c(O)c(I)c2)c(I)c1)C(=O)O`, the activation was -13.7% (inactive).

In the case of `CCN(CC)C(=S)SSC(=S)N(CC)CC`, the activation was 3.99% (inactive).

On to `COC(=O)[C@H](Cc1ccccc1)NC(=O)[C@@H](N)CC(=O)O` (H-Asp-Phe-OMe), for which the activation was -0.956% (inactive) and -8.82% (inactive).

For `COc1c2occc2cc2ccc(=O)oc12`, the activation was 1.93% (inactive) and -3.63% (inactive).

As to `Cc1cc(O)c2c(c1)C(=O)c1cc(O)cc(O)c1C2=O`, the activation was -3.03% (inactive) and -5.65% (inactive).

As to `Nc1nc(Cl)nc2c1ncn2[C@H]1C[C@H](O)[C@@H](CO)O1`, the activation was -6.36% (inactive).

For the molecule `CCc1nc(N)nc(N)c1-c1ccc(Cl)cc1`, the activation is 6.7% (inactive) and -0.85% (inactive).

For the molecule `c1ccc2[nH]c(-c3cscn3)nc2c1`, the activation is -3.88% (inactive) and -4.87% (inactive).

Turning to `Nc1ccc(S(N)(=O)=O)cc1`, the activation is 9.11% (inactive).

As to `COc1cc(OC)c(C(=O)CCCN2CCCC2)c(OC)c1`, the activation was 4.51% (inactive).

As to `CCCCC(CC)COC(=O)C(C#N)=C(c1ccccc1)c1ccccc1` (stereo not drawn), the activation is -1.93% (inactive).

In the case of `O=c1c(O)c(-c2ccc(O)cc2O)oc2cc(O)cc(O)c12`, the activation is -17.5% (inactive).

Consider `CC(=O)N1CCN(c2ccc(OC[C@H]3CO[C@](Cn4ccnc4)(c4ccc(Cl)cc4Cl)O3)cc2)CC1`, for which the activation was 3.09% (inactive).
